Data published in the supplement of paper PMC3334620.
In all, about 33,000 sequences were measured (“E-score (-0.5 to 0.5)”: median about -0.04, highest 2% from about 0.36 on). The sample holds the highest values, similar sequences and a random draw of the others, so the mix is not that of the screen.

Each sequence was assayed against T1, Hmlalpha2 (UniProt P0CY09) (assay: PBM E-score (8-mer binding enrichment) (E-score (-0.5 to 0.5)); higher = stronger / more preferred TF binding). Conditions: protein concentration: 200 nM; construct: GST-full length.
T1 sequence: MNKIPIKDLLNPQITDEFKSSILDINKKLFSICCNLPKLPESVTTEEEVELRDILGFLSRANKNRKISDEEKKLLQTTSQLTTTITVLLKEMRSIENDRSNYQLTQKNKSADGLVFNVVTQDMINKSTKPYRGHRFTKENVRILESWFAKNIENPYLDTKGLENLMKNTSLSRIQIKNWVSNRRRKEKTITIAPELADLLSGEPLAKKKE
Method in brief: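 GST-tagged yeast TFs (full-length or DNA-binding domain) were made by PURExpress in vitro transcription/translation and applied at about 100-200 nM to universal all-10-mer Agilent arrays. The arrays were made double-stranded by primer extension, on fresh or once-stripped slides. Bound protein was detected with fluorescent anti-GST, and scans were normalised with masliner. Each ungapped eight-base word, pooled with its reverse complement, received an E-score (modified Wilcoxon-Mann-Whitney statistic) from the Universal PBM Analysis Suite.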

Row | Sequence | PBM E-score
1 | GCCATGTA | 0.457
2 | GGTTAAAA | 0.28
3 | GTACCCTA | -0.0877
4 | AAGCATGG | -0.112
5 | CACTTACA | 0.281
6 | AACATATA | 0.286
7 | AACGATCT | -0.0798
8 | CGTTAGGA | 0.0405
9 | CTTGTGTC | 0.0968
10 | GGATCCAA | -0.0601
11 | GCGTAAAA | 0.4
12 | ACTACACT | 0.253
13 | AGGGCCCA | -0.239
14 | AATGTACG | 0.108
15 | ACAGTAGC | -0.0946
16 | GAAATACA | 0.346
17 | GTGTCAAA | 0.382
18 | CGTATCCA | -0.0445
19 | AGGGTAAA | 0.0323
20 | AGCATGAA | 0.0173
21 | AGTAGAAA | 0.124
22 | AACCCTAC | -0.0838
23 | TAATTCGA | 0.121
24 | GCCTGTAC | 0.101

Row | Sequence | PBM E-score
25 | TCACCGAA | 0.0184
26 | AGGTATGG | -0.317
27 | GCATGTAA | 0.485
28 | AACAGCTA | 0.115
29 | AAATTTAG | 0.0397
30 | GAATGCTC | -0.225
31 | CGATGTAG | 0.106
32 | ACTTGTAG | 0.0979
33 | TCTTGTCA | 0.219
34 | AGTGTTCA | 0.00891
35 | GTAATAAA | 0.35
36 | CTCAACAA | 0.302
37 | AGCACGAT | 0.147
38 | ATGTTTAG | 0.33
39 | CTGTTGAA | 0.259
40 | AATACAGA | 0.204
41 | CGTAATCA | 0.367
42 | CGATTACG | 0.274
43 | CCGTGTCG | 0.233
44 | CCACGGTC | -0.326
45 | ATGCCCTG | -0.0289
46 | TATAAACA | 0.358
47 | ACTTGTAC | 0.12
48 | ATATTACA | 0.439

Row | Sequence | PBM E-score
49 | ATGTGTGG | 0.0473
50 | GAGGTTAC | 0.0883
51 | GTATAACA | 0.378
52 | ACCATGGT | -0.0519
53 | ACTCGACA | 0.203
54 | GCATGAAC | 0.104
55 | TAAACATA | 0.416
56 | ATGTTGAC | 0.356
57 | AGTATGCG | 0.0952
58 | CAGTAAAA | 0.134
59 | ACACGGCT | 0.32
60 | CACTCGCA | 0.0187
61 | CTTATACA | 0.252
62 | TCATTCCA | -0.147
63 | ATACACGA | 0.432
64 | CAGTAATG | 0.167
65 | CCATGTAC | 0.398
66 | AACACAAA | 0.261
67 | ACGTAACG | 0.161
68 | ATACATAT | 0.393
69 | ACATGTTC | 0.371
70 | CTGTAAGA | 0.0715
71 | ACATGGTA | 0.397
72 | AAGTGCTG | 0.107

Row | Sequence | PBM E-score
73 | TGTTGTAA | 0.401
74 | ACTTCTTC | 0.0141
75 | ACGCCGAG | -0.0454
76 | CCGTAATA | 0.159
77 | ACGTGTTC | 0.211
78 | TGTAGAAA | 0.429
79 | AGGTACAA | 0.21
80 | CTGTATTC | 0.255
81 | ACTGTTCG | 0.0673
82 | GGCGTGAA | -0.0431
83 | ATGTCAAG | 0.305
84 | CTCAACAC | 0.382
85 | AACATGTA | 0.484
86 | AAGACACA | 0.183
87 | CACGTTAG | 0.113
88 | CCATATTA | 0.063
89 | TGTATTAA | 0.413
90 | CTATGTAA | 0.485
91 | CGTAATTA | 0.389
92 | CCCGGTGA | -0.242
93 | ATATGCTG | -0.0833
94 | CTACATTC | 0.0322
95 | ACATGTCT | 0.305
